Laboratory results taken from PubChem BioAssay (NCATS).
Results filed as inconclusive are left out. Where a call stands in place of a potency, no number is given. Active and inactive are the calls of the source. Calls come from the whole dose curve; as a rule, active = well fitted inhibition curve with a large enough effect; inconclusive = small, poorly fitted or top-dose-only effect; inactive = flat fitted curve, though single readings scatter.

Assay: P-glycoprotein substrates identified in KB-8-5-11 adenocarcinoma cell line, qHTS therapeutic library screen (AID 1346987); note: nearly all actives have a fitted effect of over 65% in size
Conditions: KB-8-5-11 (P-gp overexpressing) viability, CellTiter-Glo, 72 h; series mostly up to 44.5 µM
Procedure, shortened: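 KB-8-5-11, a colchicine-selected P-gp-overexpressing KB-3-1 subline, was grown without colchicine for the assay. Cells were seeded at 500 cells/well, dosed in concentration-response and incubated 72 h at 37 degree C, 5% CO2. Viability was read by CellTiter-Glo luminescence.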
Potency is the fitted concentration of half-maximal effect.

| Compound | Potency |
| --- | --- |
| CCS(=O)(=O)C(C)(C)S(=O)(=O)CC | inactive |
| CCOC(=O)NC(O)C(Cl)(Cl)Cl (stereo not given) | inactive |
| CCN(CC)C(C)C(=O)c1ccccc1 (stereo not given) | inactive |
| CNC(=O)NC(O)C(Cl)(Cl)Cl (stereo not given) | inactive |
| CC(C)[N+](C)(CCC(C(N)=O)(c1ccccc1)c1ccccc1)C(C)C | inactive |
| Cc1c(Cl)c(=O)oc2cc(OP(=O)(OCCCl)OCCCl)ccc12 | 6.51 µM (active) |
| CCC1(c2ccccc2)CCC(=O)NC1=O (stereo not given) | inactive |
| COCC(=O)N(c1c(C)cccc1C)C(C)C(=O)OC (stereo not given) | inactive |
| c1cc2c(c(N3CCNCC3)c1)OCCO2 | inactive |
| CC(Cc1ccccc1)NCc1ccccc1Cl (stereo not given) | inactive |
| NCc1cccnc1 | inactive |
| C#C[C@]1(O)C=C[C@H]2[C@@H]3CCC4=CC(=O)CC[C@@H]4[C@H]3CC[C@@]21CC | 6.51 µM (active) |
| CCC(=O)O[C@H]1CC[C@H]2[C@@H]3CCC4=CC(=O)CC[C@]4(C)[C@H]3CC[C@]12C | 2.78 µM (active) |
| Oc1ccc2[nH]cc(CCCCN3CC=C(c4ccccc4)CC3)c2c1 | inactive |
| CC[n+]1c(-c2ccccc2)c2cc(N)ccc2c2ccc(N)cc21 | inactive |
| COP(=O)(OC)OC=C(Cl)Cl | inactive |
| NC(=O)OCCCc1ccccc1 | inactive |
| O=C(O)c1nn(Cc2ccc(Cl)cc2Cl)c2ccccc12 | inactive |
| C=CCOC(Cn1ccnc1)c1ccc(Cl)cc1Cl (stereo not given) | 20.6 µM (active) |
| CCNc1nc(Cl)nc(NCC)n1 | inactive |
| C#C[C@]1(O)CC[C@H]2[C@@H]3CCC4=CC(=O)CCC4=C3C=C[C@@]21CC | 2.06 µM (active) |
| C[C@H]1C(=O)O[C@@H]2CCN3CC=C(COC(=O)[C@](C)(O)[C@]1(C)O)[C@H]23 | inactive |
| CCN(Cc1ccc(Cl)nc1)/C(=C/[N+](=O)[O-])NC | inactive |
| CC[C@]1(O)CC[C@H]2[C@@H]3CCC4=CCCC[C@@H]4[C@H]3CC[C@@]21C | 6.51 µM (active) |
| CC1=C2[C@H]3OC(=O)[C@@H](C)[C@@H]3CC[C@@]2(C)C=CC1=O | inactive |
